Screening results (PubChem)
Sampled rows, rich in hits. Any-hit rate of the full collection: about 1.3%.
GRK2 aptamer HTS: human GRK2 inhibition via aptamer displacement | bead flow cytometry, FAM-aptamer displacement from GRK2 | actives 0.59% (n = 330,000) | inhibition of aptamer binding, % at 10 µM;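 active means inhibition of aptamer binding above 40%, roughly 3 SD of noise, on plates passing a quality check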;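 further: median bead fluorescence of bound FAM aptamer so fluorescent compounds give negative values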
Bfl-1 A1 inh: inhibitors of the anti-apoptotic protein A1, read as caspase activation; MEF A1-2A-BIM cells, Caspase-Glo 3/7 luminescence, 3 h; percent of clofoctol response, vehicle zero; caspase activation, % (no concentration beside the values); actives 0.066% (n = 330,000);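 active means over half of replicate activation scores above 10%, or exactly half above 10 with the replicate mean above 10; inconclusive means replicate mean below 10 yet half the replicates above 10; inactive means over half of replicates below 10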
VLA-4 inh: inhibition in a human VLA-4 binding assay; P13612; VLA-4 expressing cells, ligand binding flow cytometry; inhibition, % (about 7 µM as worked out from the volumes in the protocol); actives 0.2% (n = 330,000); AID 2557; in the data active means inhibition above about 50%
NTR1 ag: agonists of human neurotensin receptor NTR1; NTR1-U2OS beta-arrestin-GFP spot imaging, agonist mode; activation, % at 20 µM; actives 0.17% (n = 330,000);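 active means activation at or above 40% of the spot to cytoplasm intensity ratio, with at least 20 cells analyzed; inconclusive means wells under 20 cells, flagged as cytotoxic or low count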;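 further: 0% = DMSO without peptide and 100% = 100 nM NTR1 peptide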
B2AR ag: human beta-2 adrenergic receptor agonism by FAP. P07550. Am2.2-beta2AR cells, FAP receptor internalization, flow cytometry. response, % (test concentration not listed). actives 0.43% (n = 340,000). AID 504454;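 active means response above a set limit, near 3 SD of response in nonfluorescent compounds, cut at about 42% in these data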
Beta2AR ag CP1: activates human beta-2 adrenergic receptor. shares compounds with B2AR ag. Am2.2-beta2AR cells, FAP surface receptor, flow cytometry; stronger effect = lower value. percent response (surface receptor), % at 10 µM. actives 25% (n = 1,100);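 active means surface receptor percent response at or below 58%, roughly 3 SD from nonfluorescent compounds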
FAP fluor counter: counter-screen for beta-2AR agonists: fluorescence in Am2.2 cells; shares compounds with B2AR ag; FAP fluorogen flow cytometry, fluorescence counterscreen; stronger effect = lower value; calls only at 10 µM; 1,100 tested, under 10 active;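 active means percent response below a set limit in fluorescence channel 1 and below 50% in channel 8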
Starred values were filed as active, the others as inactive; i = inactive; ? = inconclusive; nt = not tested or not shown.

SMILES	GRK2 aptamer HTS	Bfl-1 A1 inh	VLA-4 inh	NTR1 ag	B2AR ag	Beta2AR ag CP1	FAP fluor counter
COCCNC(=O)C(OC(=O)c1ccco1)c1ccc(OC)cc1 (stereo unspecified)	nt	nt	nt	nt	-6	nt	nt
CCOC(=O)N1CCN(C(=O)CN(C)S(=O)(=O)c2ccc(Cl)cc2)CC1	0	-1	6	1	82*	15*	i
COc1c(C)cccc1C(=O)NC(=S)Nc1ccccc1N1CCCC1	2	0	3	2	-1	nt	nt
Oc1ccc(/C=N/Nc2ccnc3cc(Cl)ccc23)cc1O	13	0	-14	26	10	nt	nt
O=C(Nc1ccccc1)Nc1cccc(C(F)(F)F)c1	0	-1	3	1	7	nt	nt
Cc1cc(C)n(C(=O)CCCCCCCC(=O)n2nc(C)cc2C)n1	5	1	-18	0	0	nt	nt
CC(C)Oc1cccc(C(=O)Nc2ccc(NC(=O)c3ccco3)cc2)c1	2	0	9	2	-10	148	i
CN(C)CCCN(C(=O)c1ccc([N+](=O)[O-])s1)c1nc2cc3c(cc2s1)OCCO3	71*	3	17	-1	42*	84	i
Cc1ccc(SCC(=O)Nc2ccc(-c3nc4ccccc4[nH]3)cc2)cc1	0	0	19	6	107*	16*	i
O=C(Nc1cccc(Cl)c1)Nc1sccc1-c1nc2ccccc2s1	0	-1	-5	3	66*	116	i
O=C(CNC(=O)N1CC(=O)Nc2ccccc21)Nc1ccccc1F	0	-2	-1	0	42*	107	i
Cc1cccc(NC(=O)c2ccc(Cl)c(S(=O)(=O)N3CCCCC3)c2)n1	0	-1	5	1	2	nt	nt
O=C(CC1Oc2ccccc2NC1=O)NCCc1ccccc1 (stereo unspecified)	0	1	17	0	44*	98	i
CCN(CC)S(=O)(=O)c1ccc(N2CCCC2)c(NC(=O)C2=NN(c3ccccc3)C(=O)CC2)c1	0	0	8	9	47*	99	i
CCCc1nc2oc3c(NCC(C)O)ncnc3c2c2c1CCCC2 (stereo unspecified)	3	1	-7	4	-2	125	i
Fc1ccc(Nc2nc(NCc3ccco3)c3ccccc3n2)cc1	0	-1	16	36	33	60	i
CCOC(=O)C1=C(C)NC(C)=C(C(=O)OCC)C1C(=O)OCC(=O)NCCc1ccccc1	0	0	0	3	4	nt	nt
O=C1C=C(c2ccc(C(=O)O)cc2)C[C@@H](c2ccc3c(c2)OCO3)C1	2	0	2	1	13	nt	nt
Cc1ccc(-c2nn(-c3ccccc3)cc2/C=C2\SC(=S)N(CC(=O)O)C2=O)cc1	18	-1	5	1	13	nt	nt
COc1cccc(OC)c1C(=O)NC(=S)Nc1cccc(NC(=O)c2ccco2)c1	2	1	6	3	-5	nt	nt
Cc1cccc(Nc2nnc(-c3ccc(C(=O)N4C[C@H]5C[C@H](C4)c4cccc(=O)n4C5)cc3)c3ccccc23)c1	3	0	6	2	85*	16*	i
CCNC(=O)/C(C#N)=C/c1c(N(Cc2ccccc2)Cc2ccccc2)nc2ccccn2c1=O	0	0	3	11	23	nt	nt
COc1ccc(N2CCN(CCCNC(=O)Cn3c(=O)c4cccn4c4ccccc43)CC2)cc1	0	0	14	0	-10	nt	nt
O=C(O)c1ccccc1C=NNc1ccccn1	nt	nt	nt	nt	-4	nt	nt
Cc1cc2nc(-c3ccc(SCc4ccccn4)nc3)[nH]c2cc1C	1	0	-17	14	32	nt	nt
COc1cc(/C=C/c2cccc[n+]2C)ccc1OCC(=O)Nc1ccccc1C	0	0	8	0	4	nt	nt
CCOc1cc(-c2nc3ccccn3c2NCC2CCCO2)ccc1O (stereo unspecified)	0	0	-11	3	20	30*	i
N#Cc1c(Cl)nsc1NCCN1CCOCC1	2	1	3	-2	-3	nt	nt
